From PubChem BioAssay (NCI)
About 83,000 compounds went through this panel and 20% of them were active in at least one assay; those are over-represented in the sample as a whole.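 Single-dose data. Exposure time 48 hours. Values below 10 considered active.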 A number with no mark means an inactive call. Active and inactive are the calls of the source.

Assays:
Assay in all cases: NCI-60 one-dose screen, 48 h (100 = growth as untreated, 0 = no growth, -100 = all killed)
Conditions in all cases: 10 µM unless noted
[1] = test system: T-47D breast
[2] = test system: BT-549 breast
[3] = test system: MDA-MB-435 melanoma
[4] = test system: SW-620 colon
[5] = test system: MCF7 breast
[6] = test system: HCT-116 colon
[7] = test system: HCC-2998 colon
[8] = test system: KM12 colon

| Compound | growth [1] | growth [2] | growth [3] | growth [4] | growth [5] | growth [6] | growth [7] | growth [8] |
| --- | --- | --- | --- | --- | --- | --- | --- | --- |
| Cc1cccc(NC(=O)c2sc3nc4c(cc3c2N)CCCC4)c1 | 53.5% | 50.8% | -22.9% (active) | 36% | 11.3% | 22.3% | 70.6% | 22.9% |
| Clc1nc(-c2cccnc2)nc2sc3c(c12)CCCCCC3 | 95.4% | 99.8% | 97.3% | 106% | 92.7% | 97.1% | 107% | 116% |
| COc1ccc(N=C2NN=C(c3ccc(F)cc3)CS2)cc1OC | 86.7% | 108% | 83.3% | 98.6% | 104% | 96.1% | 98.1% | 99.2% |
| COc1cc2nc(N3CCC[C@@H](NC4=CC(=O)c5ccccc5C4=O)C3)nc(N)c2cc1OC | -40.9% (active) | 118% | 64.7% | -60.6% (active) | -63.3% (active) | -83.6% (active) | 106% | -35.2% (active) |
| COc1ccc(NC(=O)CSc2nc3ccccc3c(=O)n2-c2ccccc2C(F)(F)F)c(OC)c1OC | 95.1% | 99.8% | 107% | 95.3% | 97.8% | 98.3% | 118% | 101% |
| Cc1c(C2=NNC(c3ccc4c(c3)OCO4)C2)[n+]([O-])c2ccccc2[n+]1[O-] (centres undefined) | 92.3% | 91% | 108% | 98.4% | 92.8% | 99.2% | 84.2% | 113% |
| O=C(OCCCCOC(=O)n1cnc2ccccc21)n1cnc2ccccc21 | 92.2% | 104% | 103% | 106% | 96.7% | 102% | 111% | 104% |
| NC(=O)c1ccc2c(c1)OCO2 | 111% | 110% | 100% | 98% | 95.6% | 101% | 100% | 103% |
| O=C1CCCCN1CCCCC#Cc1ccccc1C#Cc1ccccn1 | 92.9% | 117% | 98.1% | 103% | 109% | 106% | 88.5% | 111% |
| COc1ccc(-c2nc(-c3ccccc3)c(-c3ccccc3)n2C2CC2)cc1OC1CCCCC1 | 58.4% | 97.3% | 72.5% | 58.2% | 52% | 38.8% | 83.2% | 62.2% |
| COC(=O)c1ccc2nc(-c3cc4ccccc4n3C)n(CCCCOc3cc4c(cc3OC)C(=O)N3CCC[C@H]3C=N4)c2c1 | 4.1% (active) | -53.6% (active) | -88.6% (active) | -23% (active) | 2.44% (active) | 8.52% (active) | -17.6% (active) | -29.2% (active) |
| O=C(CN1CCN(c2cc3c(cc2F)c(=O)c(C(=O)O)cn3C2CC2)CC1)Nc1ccc(C(=O)/C=C/c2ccccc2)cc1 | 85.1% | 9.61% (active) | 19.2% | 41% | 12.5% | -83.6% (active) | 70.1% | 25.3% |
| Cc1cc(N/C=c2\sc3ncnn3c2=O)no1 | 96.1% | 104% | 97.6% | 98.8% | 86.1% | 95.1% | 96.9% | 84.3% |
| NC(=O)c1c(NC(=O)c2ccc3c(c2)OCO3)sc2c1CCC(=O)C2 | -39.7% (active) | -6.08% (active) | 2.97% (active) | -10.8% (active) | -7.93% (active) | -56.3% (active) | 12.5% | -20.6% (active) |
| O=[N+]([O-])c1c(S(=O)(=O)O)cc2cc(S(=O)(=O)O)ccc2c1[N+](=O)[O-] | 109% | 104% | 105% | 105% | 97.7% | 98.2% | 99.2% | 91.5% |
| C#CCC1(c2ccc(F)c(F)c2)NS(=O)(=O)c2ccccc21 (centres undefined) | 85.4% | 110% | 107% | 108% | 94.1% | 95.5% | 102% | 102% |
| C=C1C(=O)O[C@H]2[C@H]1CC/C(Cn1cc(-c3ccccc3C(F)(F)F)nn1)=C\CC[C@@]1(C)O[C@@H]21 | -82.4% (active) | -60.4% (active) | 4.12% (active) | -62.9% (active) | -70.5% (active) | -99.1% (active) | -45.9% (active) | 36.5% |

| Compound | growth [1] | growth [2] | growth [3] | growth [4] | growth [5] | growth [6] | growth [7] | growth [8] |
| --- | --- | --- | --- | --- | --- | --- | --- | --- |
| COc1cc(NCCN=C(N)NC(N)=NC(C)C)c2ncccc2c1 | -5.22% (active) | 52.4% | 103% | 88.4% | -55.7% (active) | 28.1% | 82.9% | 29.9% |
| O=C1c2ccccc2C(=O)c2c1oc1oc3c(c(=O)c21)c(=O)n(-c1ccccc1)c1ccccc31 | 4.47% (active) | 12.3% | 87.8% | 18.6% | 51.6% | 41.7% | 42.9% | 18.9% |
| COc1ccc(C(=O)c2cc(OC)c(OC)c(OC)c2)cc1/C=C/C(=O)c1ccc(OC)c(OC)c1 | 35.2% | 36.5% | 20% | 9.37% (active) | 17.3% | 10.4% | 45.9% | 9.37% (active) |
| COc1cc(-c2n[nH]nc2-c2ccc3c(c2)OCCO3)cc(OC)c1OC | 40.5% | 12% | -11.4% (active) | 19.4% | 9.04% (active) | 8.07% (active) | 10.1% | 9.43% (active) |
| Cc1ccc2nc(-c3c(CCCO)noc3N)[nH]c(=O)c2c1 | 107% | 102% | 110% | 103% | 88.7% | 102% | 128% | 102% |
| O=C1OC(c2ccccc2)=N/C1=C\c1ccc([N+](=O)[O-])cc1 | 106% | 101% | 106% | 92.4% | 103% | 97.8% | 108% | 94.5% |
| CCCCCCCN(CCCCCCC)C(=N)c1ccc(OC)c2ccccc12 | -72.9% (active) | -7.55% (active) | -98.7% (active) | -89.1% (active) | -74.4% (active) | -86.7% (active) | -92.5% (active) | -84.3% (active) |
| O=C1c2ccccc2C(=O)c2c(N=Nc3sc(=O)[nH]c3S)cccc21 | 82.4% | 109% | 100% | 90% | 72% | 95.7% | 102% | 90.3% |
| CNC(=O)Cc1nc(-c2cccc(NS(=O)(=O)c3c(F)cccc3F)c2F)c(-c2ccnc(Nc3ccccc3)n2)s1 | 60.2% | 103% | 48.3% | 66.8% | 86.2% | 9.43% (active) | 84.6% | 70.2% |
| O=C(NCCCN1CCN(CCCNC(=O)C2CCCCC2)CC1)C1CCCCC1 | 90% | 96.4% | 96.4% | 95% | 95.7% | 95.6% | 99.9% | 104% |
| COc1cc(-c2cc(/C=C3\CCCCC3=O)[nH]n2)cc(OC)c1OC | 90.1% | 99.7% | 102% | 101% | 92.5% | 89% | 106% | 94.4% |
| CC(=O)C1CCC(C)=CC1=O (centres undefined) | 90.2% | 93.3% | 103% | 103% | 88.4% | 103% | 103% | 110% |
| O=C(Nc1ccc(I)cc1)c1cccc([N+](=O)[O-])c1O | 9.64% (active) | 4.69% (active) | 14.2% | 21.7% | 7.91% (active) | 8.14% (active) | 19.9% | 14.1% |
| CCOC(=O)c1cc(/C(=N\O)c2cc(OC)c(OC)c(OC)c2)n2cc(C)cc(C)c12 | 26.9% | 28.6% | -22.7% (active) | 13.3% | 13.6% | -6.14% (active) | 67.5% | 20.7% |
| COc1cc(Cn2c(SCC(=O)Nc3cc(OC)c(OC)c(OC)c3)nc3ccccc3c2=O)cc(OC)c1OC | 77% | 65.2% | 102% | 91.7% | 95.3% | 58.3% | 124% | 99.1% |
| CC1(C)OC2COC3(C(=O)O)OC(C)(C)OC3C2O1 (centres undefined) | 90.2% | 106% | 93.8% | 98.2% | 99.7% | 114% | 97.6% | 98.4% |
